# In the supplement of paper PMC8728848:
# About 410 targets per protein were measured; listed, in parts, are those with the strongest signals and a random draw of the rest.
# Legend:
# Test in all cases: glycan array binding signal (z-score within array); higher = stronger binding
# Conditions in all cases: glycan notation: IUPAC condensed, linker removed
# [1] = target: Gal6P(b1-4)GlcNAc
# How it was run: (§1)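 Columns mapping to the same glycan were averaged after glycan names were converted to IUPAC-condensed notation. The data come from 3228 arrays in the Consortium for Functional Glycomics database, limited to those with an available protein sequence. Binding is reported as a within-array Z-score averaged across arrays of one protein sequence and across linkers.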
# [2] = target: Gal6S(b1-3)GlcNAc6S
# How it was run: as §1
# [3] = target: Gal6S(b1-4)Glc6S
# How it was run: as §1
# [4] = target: Gal6S(b1-4)GlcNAc6S
# How it was run: as §1
# [5] = target: GalNAc(b1-3)Gal(a1-6)Gal(b1-4)Glc
# How it was run: as §1
# [6] = target: GalNAc3S(b1-4)GlcNAc3S
# How it was run: as §1
# [7] = target: Glc(a1-4)Glc(a1-4)Glc(a1-4)Glc
# How it was run: as §1
# [8] = target: Glc(a1-6)Glc(a1-6)Glc(a1-6)Glc
# How it was run: as §1
# [9] = target: GlcA(b1-6)Gal
# How it was run: as §1
# [10] = target: GlcNAc(b1-3)Gal
# How it was run: as §1
# [11] = target: GlcNAc(b1-3)Gal(b1-4)GlcNAc(b1-2)Man(a1-3)[GlcNAc(b1-3)Gal(b1-4)GlcNAc(b1-2)Man(a1-6)]Man(b1-4)GlcNAc(b1-4)GlcNAc
# How it was run: as §1
# [12] = target: GlcNAc(b1-3)Gal(b1-4)GlcNAc(b1-3)Gal(b1-4)GlcNAc(b1-2)Man(a1-3)[GlcNAc(b1-3)Gal(b1-4)GlcNAc(b1-3)Gal(b1-4)GlcNAc(b1-2)Man(a1-6)]Man(b1-4)GlcNAc(b1-4)GlcNAc
# How it was run: as §1
# [13] = target: GlcNAc(b1-3)Gal(b1-4)GlcNAc(b1-6)[GlcNAc(b1-3)]Gal(b1-4)GlcNAc
# How it was run: as §1
# [14] = target: Man(a1-2)Man(a1-2)Man(a1-3)Man
# How it was run: as §1
# [15] = target: Man(a1-3)[Man(a1-6)]Man(a1-6)[Man(a1-3)]Man
# How it was run: as §1
# [16] = target: Man(a1-3)[Man(a1-6)]Man(a1-6)[Man(a1-3)]Man(b1-4)GlcNAc(b1-4)GlcNAc
# How it was run: as §1
# [17] = target: Man(a1-3)[Man(a1-6)]Man(b1-4)GlcNAc(b1-4)[Fuc(a1-6)]GlcNAc
# How it was run: as §1
# [18] = target: Man(a1-6)Man
# How it was run: as §1
# [19] = target: Neu5Ac(a2-3)Gal(b1-3)[Fuc(a1-4)]GlcNAc(b1-3)Gal(b1-3)[Fuc(a1-4)]GlcNAc
# How it was run: as §1
# [20] = target: Neu5Ac(a2-3)Gal(b1-3)[Fuc(a1-4)]GlcNAc(b1-3)Gal(b1-4)[Fuc(a1-3)]GlcNAc
# How it was run: as §1
# [21] = target: Neu5Ac(a2-3)Gal(b1-4)GlcNAc(b1-2)Man(a1-3)[Neu5Ac(a2-3)Gal(b1-4)GlcNAc(b1-2)Man(a1-6)]Man(b1-4)GlcNAc(b1-4)[Fuc(a1-6)]GlcNAc
# How it was run: as §1
# [22] = target: Neu5Ac(a2-3)Gal(b1-4)GlcNAc(b1-3)Gal(b1-4)GlcNAc(b1-3)Gal(b1-4)GlcNAc(b1-2)Man(a1-3)[Neu5Ac(a2-3)Gal(b1-4)GlcNAc(b1-3)Gal(b1-4)GlcNAc(b1-3)Gal(b1-4)GlcNAc(b1-2)Man(a1-6)]GalNAc
# How it was run: as §1
# [23] = target: Neu5Ac(a2-3)Gal(b1-4)GlcNAc(b1-3)Gal(b1-4)[Fuc(a1-3)]GlcNAc
# How it was run: as §1
# [24] = target: Neu5Ac(a2-3)Gal6S(b1-4)GlcNAc
# How it was run: as §1
# [25] = target: Neu5Ac(a2-6)Gal(b1-4)GlcNAc(b1-3)Gal(b1-4)GlcNAc(b1-3)Gal(b1-4)GlcNAc(b1-2)Man(a1-3)[Neu5Ac(a2-6)Gal(b1-4)GlcNAc(b1-3)Gal(b1-4)GlcNAc(b1-3)Gal(b1-4)GlcNAc(b1-2)Man(a1-6)]GalNAc
# How it was run: as §1
# [26] = target: Neu5Ac(a2-6)Gal(b1-4)GlcNAc(b1-3)Gal(b1-4)[Fuc(a1-3)]GlcNAc(b1-3)Gal(b1-4)[Fuc(a1-3)]GlcNAc
# How it was run: as §1
# [27] = target: Neu5Ac(a2-6)Gal(b1-4)GlcNAc6S
# How it was run: as §1
# [28] = target: Neu5Gc(a2-3)Gal(b1-4)GlcNAc(b1-3)Gal(b1-4)GlcNAc(b1-2)Man(a1-3)[Neu5Gc(a2-3)Gal(b1-4)GlcNAc(b1-3)Gal(b1-4)GlcNAc(b1-2)Man(a1-6)]Man(b1-4)GlcNAc(b1-4)GlcNAc
# How it was run: as §1
binder,measurement,setting,value
EULS2 M2 (Oryza sativa) (protein) MVYCRANPNYAMTARNGAVVLAPANPKDEYQHWIKDMRWSTSIKDEEGYPAFALVNKATGQAIKHSLGQSHPVRLVPYNPEVMDESVLWTESRDVGNGFRCIRMVNNIYLNFDAFHGDKYHGGVRDGTDIVLWKLCEGDSQRWKIQPYYILEQKLISEEDLNSAVDHHHHHH,glycan array binding signal (z-score),[1],-0.418
same,glycan array binding signal (z-score),[2],4.18
same,glycan array binding signal (z-score),[3],4.74
same,glycan array binding signal (z-score),[4],2.72
same,glycan array binding signal (z-score),[5],0.855
same,glycan array binding signal (z-score),[6],0.228
same,glycan array binding signal (z-score),[7],-0.217
same,glycan array binding signal (z-score),[8],-0.066
same,glycan array binding signal (z-score),[9],0.412
same,glycan array binding signal (z-score),[10],-0.404
same,glycan array binding signal (z-score),[11],-0.176
same,glycan array binding signal (z-score),[12],0.163
same,glycan array binding signal (z-score),[13],-0.388
same,glycan array binding signal (z-score),[14],-0.332
same,glycan array binding signal (z-score),[15],7.3
same,glycan array binding signal (z-score),[16],3.29
same,glycan array binding signal (z-score),[17],0.966
same,glycan array binding signal (z-score),[18],5.83
same,glycan array binding signal (z-score),[19],0.084
same,glycan array binding signal (z-score),[20],-0.548
same,glycan array binding signal (z-score),[21],-0.323
same,glycan array binding signal (z-score),[22],-0.26
same,glycan array binding signal (z-score),[23],-0.328
same,glycan array binding signal (z-score),[24],-0.449
same,glycan array binding signal (z-score),[25],0.058
same,glycan array binding signal (z-score),[26],-0.268
same,glycan array binding signal (z-score),[27],-0.389
same,glycan array binding signal (z-score),[28],0.09
